From the supplement of paper PMC10849652
Of roughly 8,800 targets only a part is listed; those with a hit were picked by preference. About 0.5% of all pairs of compound and target were hits.

How the values were obtained:
Experiment in all cases: log2 fold change, soluble protein after heating vs DMSO (PISA); higher = thermal stabilisation; K562 lysate, 10 uM; active = over 0.2 and 3.5 SD of the protein, either way, in both replicates (recomputed)
[1] = compound: CC1=C2C(=CC=C1)N=C(N(C2=O)C3=CC=CC=C3C)CN4C=NC5=C(N=CN=C54)N
Procedure, shortened: (§1)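 Log-two fold change in thermal stability relative to solvent controls is reported from duplicates. For each sample, crude K562 extract from dounce-homogenised pellets in PBS pH 7.4 with 1 mM MgCl2, at 1 mg/mL protein, was treated with 10 μM compound for 30 min. Aliquots heated for 3 min across 48°C-58°C were pooled, brought to 0.5% NP-40 at 4°C and cleared at 21,000xg for 90 min. The supernatant was quantified by TMTpro 16plex LC-MS/MS with channel sums equalised.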

[2] = compound: Cc1sc2c(c1C)C(c1ccc(Cl)cc1)=N[C@@H](CC(=O)OC(C)(C)C)c1nnc(C)n1-2
Procedure, shortened: as §1

[3] = compound: C1=CC=C(C=C1)[C@H](COC2=CC3=C(C=C2)NC(=O)N3)NC(=O)C4=CC=CN(C4=O)CC5=CC(=C(C=C5)F)F
Procedure, shortened: as §1

[4] = compound: CC1=C(SC2=C1C(=N[C@H](C3=NN=C(N32)C)CC(=O)N)C4=CC=C(C=C4)Cl)C
Procedure, shortened: as §1

[5] = compound: c1ccc([C@@H]2C[C@H]2NC2CCNCC2)cc1
Procedure, shortened: as §1

UniProt Q9H8M5, sequence (Q9H8M5 whole entry, looked up): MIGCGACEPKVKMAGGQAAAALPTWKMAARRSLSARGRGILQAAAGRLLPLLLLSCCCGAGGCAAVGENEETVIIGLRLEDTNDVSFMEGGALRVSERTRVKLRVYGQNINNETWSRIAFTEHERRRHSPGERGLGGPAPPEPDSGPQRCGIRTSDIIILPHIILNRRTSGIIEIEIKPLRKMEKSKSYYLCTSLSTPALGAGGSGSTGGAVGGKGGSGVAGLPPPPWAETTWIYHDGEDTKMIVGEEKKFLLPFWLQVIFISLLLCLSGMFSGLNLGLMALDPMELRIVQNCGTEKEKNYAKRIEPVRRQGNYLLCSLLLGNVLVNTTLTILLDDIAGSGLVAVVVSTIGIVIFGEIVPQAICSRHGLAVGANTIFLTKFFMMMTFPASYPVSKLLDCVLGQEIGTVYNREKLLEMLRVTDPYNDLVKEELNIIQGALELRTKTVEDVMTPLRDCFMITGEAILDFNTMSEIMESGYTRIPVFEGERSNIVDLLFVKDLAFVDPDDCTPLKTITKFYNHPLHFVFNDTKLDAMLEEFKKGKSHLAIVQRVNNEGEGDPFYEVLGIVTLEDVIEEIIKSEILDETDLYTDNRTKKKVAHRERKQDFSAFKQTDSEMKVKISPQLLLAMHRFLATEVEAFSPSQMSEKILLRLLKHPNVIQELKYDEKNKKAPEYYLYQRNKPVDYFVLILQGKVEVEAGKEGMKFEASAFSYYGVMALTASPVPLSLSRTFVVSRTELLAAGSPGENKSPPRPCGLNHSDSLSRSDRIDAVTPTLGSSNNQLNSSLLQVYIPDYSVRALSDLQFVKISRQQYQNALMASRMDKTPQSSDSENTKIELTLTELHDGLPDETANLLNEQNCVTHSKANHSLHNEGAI
UniProt Q6P3W2, sequence (Q6P3W2 whole entry, looked up): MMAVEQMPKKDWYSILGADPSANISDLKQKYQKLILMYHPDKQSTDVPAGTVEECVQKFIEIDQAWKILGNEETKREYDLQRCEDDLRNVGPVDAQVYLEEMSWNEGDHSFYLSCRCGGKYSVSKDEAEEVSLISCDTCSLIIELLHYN
UniProt Q08345, sequence (Q08345 whole entry, looked up): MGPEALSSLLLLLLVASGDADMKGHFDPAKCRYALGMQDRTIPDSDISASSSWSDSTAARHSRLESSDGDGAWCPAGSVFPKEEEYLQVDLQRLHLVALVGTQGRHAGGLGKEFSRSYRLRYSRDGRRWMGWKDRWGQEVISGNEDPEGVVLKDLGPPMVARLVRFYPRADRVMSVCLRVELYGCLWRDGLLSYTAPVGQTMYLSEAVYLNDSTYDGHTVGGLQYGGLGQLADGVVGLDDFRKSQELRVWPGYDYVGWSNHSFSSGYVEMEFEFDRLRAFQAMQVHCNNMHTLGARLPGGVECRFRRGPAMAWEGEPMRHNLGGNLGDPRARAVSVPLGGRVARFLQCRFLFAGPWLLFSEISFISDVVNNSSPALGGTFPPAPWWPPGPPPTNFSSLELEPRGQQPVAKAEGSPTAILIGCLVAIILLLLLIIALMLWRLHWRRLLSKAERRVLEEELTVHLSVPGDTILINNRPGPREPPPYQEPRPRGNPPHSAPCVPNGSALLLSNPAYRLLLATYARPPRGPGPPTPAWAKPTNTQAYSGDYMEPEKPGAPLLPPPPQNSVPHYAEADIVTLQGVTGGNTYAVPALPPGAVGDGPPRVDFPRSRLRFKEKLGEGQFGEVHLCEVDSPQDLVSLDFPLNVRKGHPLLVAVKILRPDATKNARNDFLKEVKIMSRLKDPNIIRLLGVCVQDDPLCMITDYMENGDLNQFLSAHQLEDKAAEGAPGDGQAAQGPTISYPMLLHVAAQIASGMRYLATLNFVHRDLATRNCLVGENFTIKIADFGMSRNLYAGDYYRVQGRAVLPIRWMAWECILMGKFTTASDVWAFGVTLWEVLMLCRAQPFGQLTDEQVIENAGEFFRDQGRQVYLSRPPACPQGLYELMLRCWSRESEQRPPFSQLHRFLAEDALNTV
UniProt G9CGD6, sequence (G9CGD6 whole entry, looked up): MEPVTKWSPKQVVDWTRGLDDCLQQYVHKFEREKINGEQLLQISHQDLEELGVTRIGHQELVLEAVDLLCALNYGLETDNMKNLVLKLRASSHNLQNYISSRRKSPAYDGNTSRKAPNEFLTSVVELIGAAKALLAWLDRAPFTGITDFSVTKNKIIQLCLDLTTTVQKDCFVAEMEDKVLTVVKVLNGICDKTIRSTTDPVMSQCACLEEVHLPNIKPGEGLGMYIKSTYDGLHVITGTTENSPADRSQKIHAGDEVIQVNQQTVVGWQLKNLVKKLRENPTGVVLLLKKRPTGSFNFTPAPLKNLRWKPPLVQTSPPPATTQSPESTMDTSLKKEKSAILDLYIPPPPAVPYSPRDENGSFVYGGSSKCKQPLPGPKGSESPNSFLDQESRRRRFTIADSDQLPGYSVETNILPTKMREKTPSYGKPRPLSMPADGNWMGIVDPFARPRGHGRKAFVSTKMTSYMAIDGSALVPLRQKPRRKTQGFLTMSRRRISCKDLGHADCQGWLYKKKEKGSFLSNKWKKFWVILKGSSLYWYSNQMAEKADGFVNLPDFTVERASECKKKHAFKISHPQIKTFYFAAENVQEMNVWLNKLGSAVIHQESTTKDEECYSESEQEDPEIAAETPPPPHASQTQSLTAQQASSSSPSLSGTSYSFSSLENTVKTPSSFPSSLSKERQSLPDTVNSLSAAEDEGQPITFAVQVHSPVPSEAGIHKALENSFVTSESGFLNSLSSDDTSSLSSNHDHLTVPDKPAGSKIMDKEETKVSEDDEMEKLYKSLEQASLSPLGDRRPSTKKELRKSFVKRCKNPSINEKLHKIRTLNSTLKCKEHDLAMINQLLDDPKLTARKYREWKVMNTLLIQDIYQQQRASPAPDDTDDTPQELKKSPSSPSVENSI
UniProt O75534, sequence (O75534 whole entry, looked up): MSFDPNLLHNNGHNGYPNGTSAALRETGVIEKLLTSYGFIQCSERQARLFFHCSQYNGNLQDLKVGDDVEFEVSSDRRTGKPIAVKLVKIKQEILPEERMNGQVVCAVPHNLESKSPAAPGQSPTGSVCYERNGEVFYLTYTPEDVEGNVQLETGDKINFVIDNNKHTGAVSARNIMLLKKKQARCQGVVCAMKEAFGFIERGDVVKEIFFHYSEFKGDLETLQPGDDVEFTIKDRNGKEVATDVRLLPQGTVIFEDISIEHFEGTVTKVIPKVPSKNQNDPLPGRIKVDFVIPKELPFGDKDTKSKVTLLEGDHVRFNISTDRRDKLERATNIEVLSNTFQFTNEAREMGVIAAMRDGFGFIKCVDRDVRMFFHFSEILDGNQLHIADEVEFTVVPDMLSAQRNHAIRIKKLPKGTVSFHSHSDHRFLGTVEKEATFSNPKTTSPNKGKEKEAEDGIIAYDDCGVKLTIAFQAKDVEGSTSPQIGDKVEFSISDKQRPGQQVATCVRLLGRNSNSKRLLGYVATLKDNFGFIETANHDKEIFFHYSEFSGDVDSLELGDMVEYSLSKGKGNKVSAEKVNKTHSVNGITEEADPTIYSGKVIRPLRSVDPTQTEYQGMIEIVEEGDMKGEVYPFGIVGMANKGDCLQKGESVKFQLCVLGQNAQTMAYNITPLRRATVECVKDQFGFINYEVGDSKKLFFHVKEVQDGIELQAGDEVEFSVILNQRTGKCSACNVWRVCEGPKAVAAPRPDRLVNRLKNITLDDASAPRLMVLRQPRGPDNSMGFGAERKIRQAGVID
UniProt Q9BSY9, sequence (Q9BSY9 whole entry, looked up): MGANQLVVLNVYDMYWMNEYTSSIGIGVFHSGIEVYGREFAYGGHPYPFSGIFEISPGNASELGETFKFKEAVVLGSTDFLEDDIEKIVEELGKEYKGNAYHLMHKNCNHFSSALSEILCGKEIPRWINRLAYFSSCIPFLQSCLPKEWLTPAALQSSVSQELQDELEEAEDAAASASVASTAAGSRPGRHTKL

Row | Target | log2 fold change [1] | log2 fold change [2] | log2 fold change [3] | log2 fold change [4] | log2 fold change [5]
1 | COL12A1 (UniProt Q99715) | 0.08 (inactive) | -0.078 (inactive) | – | – | –
2 | CLASP1 isoform 4 (UniProt Q7Z460) | 0.056 (inactive) | – | – | – | –
3 | DDR1 isoform 5 (UniProt Q08345) | – | -0.09 (inactive) | -0.1 (inactive) | 0.057 (inactive) | 0.135 (inactive)
4 | CNK3/IPCEF1 isoform 2 (UniProt G9CGD6) | -0.032 (inactive) | 0 (inactive) | – | – | -0.817 (inactive)
5 | DNAJC24 (UniProt Q6P3W2) | 0.007 (inactive) | 0.024 (inactive) | – | – | 0.055 (inactive)
6 | CSDE1 isoform 3 (UniProt O75534) | – | – | -0.18 (inactive) | -0.098 (inactive) | 0.043 (inactive)
7 | DESI2 (UniProt Q9BSY9) | -0.142 (inactive) | – | – | – | -0.038 (inactive)
8 | CNNM2 (UniProt Q9H8M5) | 0.041 (inactive) | 0.034 (inactive) | – | – | 0.014 (inactive)
